Measurements taken from the supplement of paper PMC10849652.
The full data set covers some 7,900 targets. This sample favours those with a hit. About 0.6% of all pairs of compound and target were hits.

Legend:
Experiment in all cases: log2 fold change, soluble protein after heating vs DMSO (PISA); higher = thermal stabilisation; K562 cells, 10 uM, 30 min; active = over 0.2 and 3.5 SD of the protein, either way, in both replicates (recomputed)
[1] = compound: CC[C@@H]1C(=O)N(C)c2cnc(Nc3ccc(C(=O)NC4CCN(C)CC4)cc3OC)nc2N1C1CCCC1
In short: (§1)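 K562 cells at 2×10^6 cells/mL were exposed to 10 μM compound for 30 min, then aliquots were heated for 3 min across 48°C-58°C, pooled, and extracted in PBS containing 0.5% NP-40 at 4°C. The supernatant after 21,000xg for 90 min was taken as soluble protein and measured by TMTpro 16plex LC-MS/MS with channel sums equalised. Thermal stability is reported relative to control samples, with values from duplicates. Fold changes are given on a log2 scale.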

[2] = compound: CC[C@@H]1C(=O)N(C)c2cnc(Nc3ccc(C(=O)N[C@H]4CC[C@H](N5CCN(CC6CC6)CC5)CC4)cc3OC)nc2N1C(C)C [volasertib]
In short: as §1

[3] = compound: CC[C@H](C)N1C=C(C2=C(C=C(C=C21)C3=CN=C(C=C3)N4CCNCC4)C(=O)NCC5=C(C=C(NC5=O)C)C)C
In short: as §1

[4] = compound: CC[C@H](C)[C@@H](C(=O)N[C@@H]([C@@H](C)O)C(=O)N[C@@H](CC(C)C)C(=O)[C@]1(CO1)C)NC(=O)[C@H]([C@@H](C)CC)N(C)C(=O)C [epoxomicin]
In short: as §1

[5] = compound: CCn1c(C(=O)N(C2CC2)C2CC2)cc2c3c(ncn3C)c(Nc3cc(C)n(C)n3)nc21
In short: as §1

[6] = compound: CCn1cc(-c2ccnc3[nH]c(-c4cccc(CN(C)C)c4)cc23)c(-c2ccc(NC(=O)N(C)C)cc2)n1
In short: as §1

[7] = compound: CN(C)CC(=O)Nc1ccc2[nH]c(=O)c3ccccc3c2c1
In short: as §1

[8] = compound: CN(CCOC1=CC=C(C=C1)C[C@H]2C(=O)NC(=O)S2)C3=CC=CC=N3 (racemic) [rosiglitazone]
In short: as §1

[9] = compound: CN1C2=C(C3=C1C(=O)N(N=C3)CC4=CC(=CC=C4)N)SC(=C2)S(=O)C
In short: as §1

[10] = compound: CN1CCC(CNc2ccc3ncc(-c4cccc(OC(F)(F)F)c4)n3n2)CC1
In short: as §1

[11] = compound: CN1CCN(CCOc2cc(OC3CCOCC3)c3c(Nc4c(Cl)ccc5c4OCO5)ncnc3c2)CC1 [saracatinib]
In short: as §1

[12] = compound: CN1CCN(c2nc(C3=C(c4c[nH]c5ccccc45)C(=O)NC3=O)c3ccccc3n2)CC1 [sotrastaurin]
In short: as §1

[13] = compound: CN1CC[C@H](c2c(O)cc(O)c3c(=O)cc(-c4ccccc4Cl)oc23)[C@H](O)C1 [alvocidib]
In short: as §1

[14] = compound: CN1CCc2c(c3ccccc3n2Cc2ccc(C(=O)NO)cc2)C1 [Tubastatin A]
In short: as §1

[15] = compound: CNC(=O)C1=CC=CC=C1NC2=NC(=NC=C2Cl)NC3=C(C=C(C=C3)N4CCOCC4)OC
In short: as §1

[16] = compound: CNC(=O)c1ccc(Nc2ncc(C(F)(F)F)c(NCc3nccnc3N(C)S(C)(=O)=O)n2)cc1 [defactinib]
In short: as §1

[17] = compound: CNCc1ccc(-c2[nH]c3cc(F)cc4c3c2CCNC4=O)cc1 [rucaparib]
In short: as §1

[18] = compound: CNc1nc(-c2ccc3c(N)n[nH]c3c2)cc(N2C[C@@H](C(=O)NC3CCCCC3)CC[C@H]2C)n1
In short: as §1

[19] = compound: COC(=O)N[C@@H](C)CNc1nccc(-c2cn(C(C)C)nc2-c2cc(Cl)cc(NS(C)(=O)=O)c2F)n1 [encorafenib]
In short: as §1

[20] = compound: COC(=O)[C@H](CCSC)NC(=O)C1=C(C=C(C=C1)NC[C@H](CS)N)C2=CC=CC=C2
In short: as §1

Measured: log2 fold change

CNOT1 (UniProt A5YKK6)
active: [2] -0.312
inactive: [1] -0.051 | [3] 0.056 | [4] -0.028 | [5] -0.028 | [6] 0.028 | [7] 0.061 | [8] 0.013 | [9] 0.011 | [10] -0.082 | [11] -0.025 | [12] -0.087 | [13] -0.051 | [14] -0.003 | [15] 0.03 | [16] -0.057 | [17] 0.077 | [18] 0.024 | [19] 0.074 | [20] -0.031

C4orf33 (UniProt Q8N1A6)
Chain of UniProt Q8N1A6 (Q8N1A6 whole entry, looked up): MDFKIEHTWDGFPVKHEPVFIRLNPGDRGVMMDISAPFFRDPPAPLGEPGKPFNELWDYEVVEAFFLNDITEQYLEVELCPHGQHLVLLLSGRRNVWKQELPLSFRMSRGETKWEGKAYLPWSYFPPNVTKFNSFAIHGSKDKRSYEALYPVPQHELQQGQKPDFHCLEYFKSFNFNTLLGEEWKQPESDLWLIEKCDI
inactive: [1] 0.044 | [2] 0.066 | [3] 0.007 | [4] -0.084 | [5] -0.034 | [6] -0.062 | [7] -0.007 | [8] 0.155 | [9] 0.009 | [10] -0.027 | [11] -0.027 | [12] -0.091 | [13] -0.07 | [14] -0.024 | [15] 0.048 | [16] -0.071 | [17] 0.091 | [18] 0.013 | [19] -0.076 | [20] 0.042

CETN2 (UniProt P41208)
Chain of UniProt P41208 (P41208 whole entry, looked up): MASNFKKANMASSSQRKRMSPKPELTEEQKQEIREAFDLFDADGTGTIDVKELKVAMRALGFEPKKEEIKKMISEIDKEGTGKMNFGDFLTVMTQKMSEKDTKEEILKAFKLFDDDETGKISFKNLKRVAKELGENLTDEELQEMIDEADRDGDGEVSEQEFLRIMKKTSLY
inactive: [1] 0.149 | [2] 0.159 | [3] -0.006 | [4] -0.074 | [5] 0.074 | [6] 0.065 | [7] -0.058 | [8] -0.01 | [9] -0.018 | [10] 0.037 | [11] 0.095 | [12] 0.077 | [13] -0.013 | [14] -0.128 | [15] -0.03 | [16] -0.054 | [17] 0.031 | [18] 0.058 | [19] -0.079 | [20] 0.06

CBS (UniProt P35520)
Chain of UniProt P35520 (P35520 whole entry, looked up): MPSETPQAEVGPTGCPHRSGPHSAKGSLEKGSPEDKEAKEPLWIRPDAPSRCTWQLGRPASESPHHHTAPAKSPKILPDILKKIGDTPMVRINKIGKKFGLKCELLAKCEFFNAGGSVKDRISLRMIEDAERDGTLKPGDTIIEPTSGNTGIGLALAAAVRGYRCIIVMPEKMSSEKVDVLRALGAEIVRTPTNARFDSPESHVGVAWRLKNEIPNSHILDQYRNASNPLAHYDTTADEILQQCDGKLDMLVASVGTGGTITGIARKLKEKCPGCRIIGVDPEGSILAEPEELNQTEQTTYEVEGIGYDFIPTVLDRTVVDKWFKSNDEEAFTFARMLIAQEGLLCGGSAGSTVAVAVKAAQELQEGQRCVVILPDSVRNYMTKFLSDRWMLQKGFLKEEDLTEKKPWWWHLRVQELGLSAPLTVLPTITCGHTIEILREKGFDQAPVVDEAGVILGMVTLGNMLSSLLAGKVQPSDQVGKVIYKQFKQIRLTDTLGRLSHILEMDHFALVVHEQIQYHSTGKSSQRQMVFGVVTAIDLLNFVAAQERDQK
inactive: [1] 0.007 | [2] 0.036 | [3] -0.049 | [4] 0.035 | [5] -0.019 | [6] 0.02 | [7] -0.012 | [8] 0.012 | [9] -0.073 | [10] -0.03 | [11] -0.009 | [12] 0.011 | [13] -0.035 | [14] -0.069 | [15] -0.021 | [16] 0.003 | [17] -0.061 | [18] -0.03 | [19] -0.001 | [20] -0.013

CRKL (UniProt P46109)
Chain of UniProt P46109 (P46109 whole entry, looked up): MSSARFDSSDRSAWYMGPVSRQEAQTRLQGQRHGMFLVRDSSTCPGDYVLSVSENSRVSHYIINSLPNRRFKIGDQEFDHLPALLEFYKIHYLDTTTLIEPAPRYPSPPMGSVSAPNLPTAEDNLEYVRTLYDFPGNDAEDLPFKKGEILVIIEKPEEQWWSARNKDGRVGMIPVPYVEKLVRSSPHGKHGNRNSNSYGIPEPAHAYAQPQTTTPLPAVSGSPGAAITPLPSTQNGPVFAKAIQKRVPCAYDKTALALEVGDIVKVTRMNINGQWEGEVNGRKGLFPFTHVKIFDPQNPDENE
inactive: [1] -0.012 | [2] -0.039 | [3] 0.007 | [4] 0 | [5] 0.008 | [6] 0 | [7] 0.012 | [8] 0.017 | [9] 0 | [10] -0.016 | [12] 0.003 | [13] -0.044 | [14] 0.003 | [15] -0.01 | [16] -0.052 | [17] -0.001 | [18] 0 | [19] 0.016 | [20] 0.008
active: [11] -1.42

CAVIN1 (UniProt Q6NZI2)
Chain of UniProt Q6NZI2 (Q6NZI2 whole entry, looked up): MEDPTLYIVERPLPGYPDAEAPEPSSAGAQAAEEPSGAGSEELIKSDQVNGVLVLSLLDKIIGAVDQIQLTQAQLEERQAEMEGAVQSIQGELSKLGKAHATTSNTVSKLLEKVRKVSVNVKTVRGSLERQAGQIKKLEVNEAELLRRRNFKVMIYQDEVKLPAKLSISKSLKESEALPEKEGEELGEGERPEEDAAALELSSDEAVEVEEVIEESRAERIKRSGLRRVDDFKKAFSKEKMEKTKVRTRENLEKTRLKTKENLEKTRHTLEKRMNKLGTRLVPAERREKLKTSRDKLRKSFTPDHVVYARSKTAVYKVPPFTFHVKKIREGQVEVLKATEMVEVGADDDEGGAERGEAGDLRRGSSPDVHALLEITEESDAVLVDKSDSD
inactive: [1] 0.072 | [2] 0.182 | [3] -0.007 | [4] -0.125 | [5] 0.013 | [6] 0.085 | [7] -0.06 | [8] -0.037 | [9] 0.124 | [10] -0.074 | [11] -0.065 | [12] -0.053 | [13] 0.101 | [14] 0.159 | [15] -0.015 | [16] 0.226 | [17] 0.098 | [18] 0.119 | [19] 0.122 | [20] 0.034

CD55 isoform 7 (UniProt P08174)
Chain of UniProt P08174 (P08174 whole entry, looked up): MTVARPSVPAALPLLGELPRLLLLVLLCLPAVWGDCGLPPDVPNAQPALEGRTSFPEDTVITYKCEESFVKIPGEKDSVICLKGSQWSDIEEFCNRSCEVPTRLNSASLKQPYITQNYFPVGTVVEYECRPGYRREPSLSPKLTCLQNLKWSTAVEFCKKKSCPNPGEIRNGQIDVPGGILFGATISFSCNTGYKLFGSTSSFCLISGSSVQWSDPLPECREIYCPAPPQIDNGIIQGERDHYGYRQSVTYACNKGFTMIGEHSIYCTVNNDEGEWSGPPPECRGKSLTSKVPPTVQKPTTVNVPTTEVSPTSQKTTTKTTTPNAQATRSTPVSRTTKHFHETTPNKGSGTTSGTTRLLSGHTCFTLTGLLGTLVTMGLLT
inactive: [1] 0.172 | [2] 0.096 | [3] -0.031 | [4] 0.086 | [5] 0.02 | [6] -0.006 | [7] -0.042 | [8] -0.078 | [9] -0.005 | [11] 0.06 | [12] -0.01 | [13] 0.03 | [14] 0.033 | [15] 0.012 | [16] 0.007 | [17] 0.022 | [18] 0.028 | [19] -0.016 | [20] 0.039
active: [10] 0.228

C4A (UniProt P0C0L4)
inactive: [1] -0.147 | [2] -0.216 | [3] -0.048 | [4] -0.316 | [5] -0.079 | [6] 0.197 | [7] 0 | [8] 0.154 | [9] 0.223 | [10] -0.32 | [11] 0.108 | [12] 0.268 | [13] 0.052 | [14] -0.039 | [15] -0.021 | [16] 0.072 | [17] -0.075 | [18] -0.188 | [19] -0.047 | [20] -0.039

CLTB (UniProt P09497)
Chain of UniProt P09497 (P09497 whole entry, looked up): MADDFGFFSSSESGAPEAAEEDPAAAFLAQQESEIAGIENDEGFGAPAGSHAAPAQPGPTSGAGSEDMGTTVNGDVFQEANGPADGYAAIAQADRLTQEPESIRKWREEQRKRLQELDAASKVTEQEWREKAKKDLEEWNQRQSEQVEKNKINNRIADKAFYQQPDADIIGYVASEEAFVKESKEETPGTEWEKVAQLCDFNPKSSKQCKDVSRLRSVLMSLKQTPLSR
inactive: [1] 0.099 | [2] 0.134 | [3] -0.102 | [4] 0.032 | [5] 0.001 | [6] -0.006 | [7] -0.024 | [8] -0.013 | [9] -0.064 | [10] 0.106 | [11] 0.064 | [12] 0.017 | [13] 0.078 | [14] -0.019 | [15] -0.034 | [16] 0.063 | [17] -0.039 | [18] -0.009 | [19] -0.014 | [20] 0.031

CNOT7 (UniProt Q9UIV1)
Chain of UniProt Q9UIV1 (Q9UIV1 whole entry, looked up): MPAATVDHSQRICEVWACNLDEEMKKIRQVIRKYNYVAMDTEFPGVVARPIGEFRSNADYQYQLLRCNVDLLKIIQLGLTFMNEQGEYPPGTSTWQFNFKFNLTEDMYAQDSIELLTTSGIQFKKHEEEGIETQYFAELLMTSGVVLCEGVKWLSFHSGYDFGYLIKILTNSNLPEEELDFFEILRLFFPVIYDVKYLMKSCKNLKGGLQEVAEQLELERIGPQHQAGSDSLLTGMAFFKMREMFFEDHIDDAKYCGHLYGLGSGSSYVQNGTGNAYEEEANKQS
inactive: [1] -0.086 | [3] -0.049 | [4] -0.053 | [5] -0.16 | [6] -0.052 | [7] -0.121 | [8] -0.04 | [9] 0.021 | [10] -0.082 | [11] 0.008 | [12] -0.044 | [13] -0.091 | [14] 0.004 | [15] -0.035 | [16] 0.018 | [17] 0.051 | [18] 0.104 | [19] 0.113 | [20] -0.109
active: [2] -0.305

COX5A (UniProt P20674)
Chain of UniProt P20674 (P20674 whole entry, looked up): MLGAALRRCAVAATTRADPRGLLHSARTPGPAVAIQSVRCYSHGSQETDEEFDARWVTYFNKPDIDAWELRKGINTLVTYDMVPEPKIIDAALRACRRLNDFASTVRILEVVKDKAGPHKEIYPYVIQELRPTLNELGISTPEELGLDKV
inactive: [1] 0.048 | [2] -0.08 | [3] -0.081 | [4] 0.234 | [5] -0.018 | [6] 0.072 | [7] -0.001 | [8] -0.042 | [9] -0.063 | [10] 0.269 | [11] -0.063 | [12] 0.025 | [13] -0.063 | [14] -0.015 | [15] 0.043 | [16] -0.016 | [17] 0.011 | [18] 0.007 | [19] -0.036 | [20] 0.11

CLCN3 isoform 2 (UniProt P51790)
Chain of UniProt P51790 (P51790 whole entry, looked up): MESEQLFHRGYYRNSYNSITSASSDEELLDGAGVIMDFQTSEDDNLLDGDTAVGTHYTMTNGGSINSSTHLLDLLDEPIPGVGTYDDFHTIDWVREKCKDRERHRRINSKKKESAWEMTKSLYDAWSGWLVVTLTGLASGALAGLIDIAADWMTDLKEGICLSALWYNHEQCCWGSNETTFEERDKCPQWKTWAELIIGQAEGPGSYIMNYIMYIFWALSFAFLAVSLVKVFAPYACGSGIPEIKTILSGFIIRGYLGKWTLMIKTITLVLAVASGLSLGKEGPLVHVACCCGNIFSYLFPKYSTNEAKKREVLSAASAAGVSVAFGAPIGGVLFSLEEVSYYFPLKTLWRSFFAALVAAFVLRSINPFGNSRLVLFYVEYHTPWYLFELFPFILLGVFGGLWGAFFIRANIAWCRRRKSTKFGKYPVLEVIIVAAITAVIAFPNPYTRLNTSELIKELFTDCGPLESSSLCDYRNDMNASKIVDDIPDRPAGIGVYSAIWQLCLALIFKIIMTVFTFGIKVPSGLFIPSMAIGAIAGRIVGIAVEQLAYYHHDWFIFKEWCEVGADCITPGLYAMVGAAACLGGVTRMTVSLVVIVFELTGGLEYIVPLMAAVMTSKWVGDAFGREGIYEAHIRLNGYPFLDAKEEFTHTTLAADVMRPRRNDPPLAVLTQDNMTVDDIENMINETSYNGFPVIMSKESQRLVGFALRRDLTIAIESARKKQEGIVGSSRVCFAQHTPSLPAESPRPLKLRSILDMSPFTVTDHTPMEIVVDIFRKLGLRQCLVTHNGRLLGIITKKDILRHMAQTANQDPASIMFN
inactive: [1] -0.047 | [2] -0.113 | [3] 0.026 | [4] 0.003 | [5] 0.018 | [6] -0.032 | [7] 0.024 | [8] 0.001 | [9] -0.028 | [10] -0.079 | [11] 0.104 | [12] -0.002 | [13] -0.079 | [14] -0.06 | [15] -0.018 | [16] -0.009 | [17] -0.002 | [18] -0.015 | [19] -0.027 | [20] -0.014

CHKA (UniProt P35790)
Chain of UniProt P35790 (P35790 whole entry, looked up): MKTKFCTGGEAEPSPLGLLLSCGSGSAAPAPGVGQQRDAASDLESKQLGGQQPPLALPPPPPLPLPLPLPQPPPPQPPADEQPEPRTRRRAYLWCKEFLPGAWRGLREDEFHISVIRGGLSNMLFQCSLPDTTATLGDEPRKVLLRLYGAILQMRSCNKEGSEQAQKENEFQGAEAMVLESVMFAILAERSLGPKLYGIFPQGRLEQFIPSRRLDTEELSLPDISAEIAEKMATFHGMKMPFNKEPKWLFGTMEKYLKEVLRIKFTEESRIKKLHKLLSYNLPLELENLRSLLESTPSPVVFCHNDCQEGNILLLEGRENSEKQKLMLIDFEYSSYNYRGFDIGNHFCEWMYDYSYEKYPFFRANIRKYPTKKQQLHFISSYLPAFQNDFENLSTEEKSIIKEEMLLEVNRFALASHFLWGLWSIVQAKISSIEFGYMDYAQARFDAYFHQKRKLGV
inactive: [1] 0.22 | [2] 0.161 | [3] -0.077 | [4] 0.127 | [5] -0.001 | [6] 0.203 | [7] 0.043 | [8] 0.044 | [9] -0.082 | [10] 0.187 | [11] 0.028 | [12] 0.107 | [13] 0.064 | [14] 0.148 | [15] -0.033 | [16] 0.006 | [17] 0.046 | [18] -0.027 | [19] -0.107 | [20] 0.056

COX20 isoform 2 (UniProt Q5RI15)
active: [6] 0.294
inactive: [1] -0.019 | [2] 0.077 | [3] -0.01 | [4] 0 | [5] 0.004 | [7] -0.038 | [8] 0.005 | [9] 0.002 | [10] 0.081 | [11] 0.005 | [12] 0.008 | [13] -0.025 | [14] -0.062 | [15] -0.028 | [16] -0.017 | [17] 0.044 | [18] -0.025 | [19] -0.108 | [20] 0.009

CLPTM1L (UniProt Q96KA5)
Chain of UniProt Q96KA5 (Q96KA5 whole entry, looked up): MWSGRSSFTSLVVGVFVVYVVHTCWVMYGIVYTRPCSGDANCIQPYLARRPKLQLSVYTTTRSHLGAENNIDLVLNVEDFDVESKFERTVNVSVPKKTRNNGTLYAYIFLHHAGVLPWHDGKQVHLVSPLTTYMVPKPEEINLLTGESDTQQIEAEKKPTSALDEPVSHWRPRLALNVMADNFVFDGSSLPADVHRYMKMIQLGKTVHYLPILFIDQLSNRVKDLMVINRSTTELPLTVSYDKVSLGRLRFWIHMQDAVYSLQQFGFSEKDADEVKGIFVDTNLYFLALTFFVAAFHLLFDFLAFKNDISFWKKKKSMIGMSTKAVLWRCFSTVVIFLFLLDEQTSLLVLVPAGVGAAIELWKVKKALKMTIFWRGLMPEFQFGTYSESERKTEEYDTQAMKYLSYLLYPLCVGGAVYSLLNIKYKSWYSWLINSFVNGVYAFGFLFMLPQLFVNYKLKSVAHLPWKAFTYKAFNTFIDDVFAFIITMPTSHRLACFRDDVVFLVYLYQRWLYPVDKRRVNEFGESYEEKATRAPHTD
inactive: [1] -0.067 | [2] -0.185 | [3] 0.005 | [4] 0.013 | [5] 0.009 | [6] -0.051 | [7] 0.023 | [8] 0.054 | [9] -0.023 | [10] -0.188 | [11] 0.11 | [12] -0.013 | [13] 0.008 | [14] -0.008 | [15] -0.057 | [16] -0.042 | [17] -0.011 | [18] -0.099 | [19] 0.021 | [20] 0.043

CCNH (UniProt P51946)
Chain of UniProt P51946 (P51946 whole entry, looked up): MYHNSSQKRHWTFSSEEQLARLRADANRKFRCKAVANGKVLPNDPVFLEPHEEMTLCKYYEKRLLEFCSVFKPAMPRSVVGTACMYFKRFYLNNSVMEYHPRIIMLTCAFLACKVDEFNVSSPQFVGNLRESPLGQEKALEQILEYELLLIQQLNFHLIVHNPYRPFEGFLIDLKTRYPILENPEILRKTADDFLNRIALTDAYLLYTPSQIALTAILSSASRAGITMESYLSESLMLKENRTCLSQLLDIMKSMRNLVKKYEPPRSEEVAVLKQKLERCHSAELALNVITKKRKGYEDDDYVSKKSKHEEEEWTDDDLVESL
inactive: [1] -0.034 | [2] -0.028 | [3] 0.021 | [4] -0.024 | [5] -0.004 | [6] 0.046 | [7] -0.019 | [8] -0.001 | [9] -0.069 | [10] 0.005 | [11] 0.094 | [12] -0.019 | [13] -0.014 | [14] -0.001 | [15] -0.037 | [16] -0.037 | [17] 0.036 | [18] -0.044 | [19] -0.031 | [20] 0.033
